Rows were chosen to be rich in hits. Some 3.1% of all compounds tested hit in one or more screens of this group.
BRCA1 expr act = BRCA1 expression activation. MCF7-BRCA1-FFLuc reporter, luminescence, 48 h; response scale: scaled: vehicle 0%, 10 µM genistein 100%. Potency, µM (highest dose often 46.1 µM), inactives show top-dose activation, actives largely listed as activators. actives 1.1% (n = 380,000). AID 624202; further: potency means the concentration at half of the fitted maximal effect; nearly all actives have a fitted effect of over 80% in size
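MCF7 cells carrying a BRCA1-firefly luciferase reporter (2000 cells/well, phenol-red free MEM) were attached for 2 h at 37 °C, then given compounds for 48 h. Luminescence was read 15 min after luciferase reagent; activity normalized to genistein (10 microM) and DMSO.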
IL-2 act = activates IL-2 in a cell-based reporter assay | IL-2 activation reporter assay, cell-based qHTS; stimulated with anti-CD3/CD4/CD28 beads; in transgenic mouse T cells | activation, % (series mostly up to about 46 µM) | actives 0.065% (n = 360,000); in the data active means activation above about 50%; inconclusive means mostly about 30% to 49%; further: 0% is about no effect
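Unstimulated transgenic mouse T cells preincubated 60 min with compound, then stimulated with anti-CD3/anti-CD4-coated beads plus anti-CD28 for 18 h at 37 degrees C. IL-2 response read as EGFP and DsRed fluorescence by plate cytometry.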
ELG1 DNA repair = blocks ELG1-dependent DNA repair in HEK293T cells. actives 2.3% (n = 330,000). AID 504467. Potency, µM (highest dose often 46.1 µM), for the others: at the top dose activity change, negative = inhibition, usual class: inhibitors. HEK293T ELG1-luciferase reporter, luminescence, 16 h; DNA damage induced by 5-fluorouridine; further: potency means the concentration at half of the fitted maximal effect; on the % scale 0 is the no-effect control and ±100 the full control effect; nearly all actives have a fitted effect of over 55% in size
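Step one: seed 2,000 cells per well. Step two: pin-transfer compound or DMSO alongside 5-fluorouridine. Step three: incubate 16 hr, 37 °C, 5% CO2. Step four: add ONE-Glo, wait 30 min, read luminescence.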
Nrf2 activator = activates Nrf2 signaling | AREc32 ARE-luciferase reporter (MCF7-derived line), luminescence, 24 h | Potency, µM (doses to about 46.1 µM), inactives show at the highest dose activation, most hits filed as activators | actives 0.31% (n = 410,000) | AID 624171; further: potency means the concentration at half of the fitted maximal effect; % of control where 0% means no effect; nearly all actives have a fitted effect of over 65% in size
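ARE-driven firefly luciferase activity in AREc32 cells measured after a 24 hr compound exposure at 37 deg C, using Steady-Glo reagent and a 30 min room-temperature hold.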
The depositor's hits bear a star; ? = inconclusive; · = no result given; [ ] = dose if it differs, or a comment. Unless noted, the call rests on the fitted dose curve; in most records, active means well fitted curve in the direction sought with a large enough effect; inconclusive means small, poorly fitted or top-dose-only effect, or another doubt; inactive means no such curve, though single readings can be large; an effect the other way counts as inactive or inconclusive.

SMILES	BRCA1 expr act	IL-2 act	ELG1 DNA repair	Nrf2 activator
CCc1ccc2[nH]c(=O)c(CN(CC3CCCO3)C(=S)NCc3ccco3)cc2c1 (stereo unspecified)	-6%	-2	18µM*	9%
Cc1cc(C(=O)CN2C(=O)C(=O)N(CC(C)C)C2=O)c(C)n1C1CC1	3.2µM*	0	?	0%
CCOc1ccc(S(=O)(=O)N(C(=O)c2ccncc2)c2ccc3oc(C)c(C(=O)OC)c3c2)cc1	·	·	·	-1%
COc1ccc2c(c1)c1c(c(=O)n(Cc3ccccc3)c(=O)n1Cc1ccccc1Cl)n2C	12%	·	·	-1%
NC(=O)C1CCN(Cc2ccc(OCc3ccccc3)cc2)CC1	11µM*	0	?	1%
NC(=O)/C=C\c1cn(-c2ccccc2)nc1-c1ccc2c(c1)OCCO2	-32%	-1	16µM*	5%
CN(C)CCN=Cc1c(O)n(Cc2ccc3c(c2)OCO3)c(=O)c2ccccc12	27%	3	-1%	0%
Cc1ccc(S(=O)(=O)NC(Cc2ccccc2)C(=O)NN)cc1 (stereo unspecified)	-5%	1	-2%	0%
COc1ccccc1CCNC(=O)Cc1c(C)c2cc3c(C)coc3cc2oc1=O	·	·	·	-1%
COc1cccc2[nH]c3c(N4CCC(C)CC4)ncnc3c12	-49%	-4	?	7%
CCN(Cc1nc2cc(Cl)ccc2c(=O)[nH]1)C(=O)c1cccc(NC(=O)c2cccs2)c1	-24%	-1	16µM*	10%
Cc1ccc(Cl)cc1N1CCN(C(=O)CCCn2c(=O)c3cccn3c3cccnc32)CC1	-39%	0	?	-2%
Cc1ccc(S(=O)(=O)N2CCCC(c3nc4c(nnn4Cc4ccc(OC(F)(F)F)cc4)c(=O)[nH]3)C2)cc1 (stereo unspecified)	·	·	·	1%
O=C(Nc1ccccc1F)NC1CCCCCCC1	3.5µM*	-1	?	0%
COc1ccc(Cn2c(O)c(C=Nc3ccc(OC)cc3)c3ccccc3c2=O)cc1	-23%	0	-20%	0%[9.22 µM]
COc1cccc(NC(=O)N(Cc2cc3cc(C)cc(C)c3[nH]c2=O)CC2COCCO2)c1 (stereo unspecified)	-14%	-3	7.3µM*	0%
CCOc1ccc(Cc2nc(N)nc(N)n2)cc1	-26%	-2	10%	2%
Cc1ccc(NC(=O)CSc2ncccn2)c([N+](=O)[O-])c1	11µM*	-1	?	3%
COc1ccc(/[N+]([O-])=C/c2ccoc2)cc1	11µM*	1	?	0%
NC(=O)C1CCN(C(=O)CCSc2ccc(Cl)cc2)CC1	19%	1	?	1%
Cc1cccc(C)c1NC(=O)CNC(=O)C(NC(=O)c1ccc(C(C)(C)C)cc1)C(C)C (stereo unspecified)	-1%	3	5.2µM*	0%
COc1ccc(OC)c(C2CC(=O)c3c([nH]c(C(=O)OC4CCC(C)CC4)c3C)C2)c1 (stereo unspecified)	·	·	·	0%
CCc1cnc2c(c1SCc1c(F)cccc1Cl)c(=O)n(C)c(=O)n2C	·	·	·	1%
Nc1ccc(/C=C/c2cc(Cl)nc3ccccc23)cc1	-59%	·	·	·
CCCc1cc(=O)[nH]c(Nc2cc(Cl)cc(Cl)c2)n1	·	·	·	6%
SMILES	BRCA1 expr act	IL-2 act	ELG1 DNA repair	Nrf2 activator
Nc1ccccc1SC(CC(=O)c1ccccc1)c1cccc([N+](=O)[O-])c1 (stereo unspecified)	-45%	-4	·	5µM*
C/C(=N/NS(=O)(=O)c1ccc(C)cc1)c1c(O)c2ccccc2oc1=O	-22%	0	-15%	2%
Cc1c2ccccc2nc2c(F)c(N(C)C)c(F)c(F)c12	13µM*	13	?	5%
Cc1nn2c(C)c(C(=O)NCC(C)c3ccccc3)cnc2c1-c1ccccc1 (stereo unspecified)	·	·	·	4%
CC(C)N(C(=O)COC(=O)c1ccccc1C(=O)c1ccc(Cl)c([N+](=O)[O-])c1)C(C)C	-56%	-6	?	2.2µM*
CCOc1ccc(S(=O)(=O)N(C)c2ccc(OCC(=O)Nc3nc4ccccc4s3)cc2)cc1	-39%	0	?	3%
Cc1cc(C)c2c(CCl)cc(=O)oc2c1	-55%	1	-9%	5%
Cc1cc(CNC(=O)c2ccc3nc(Cc4ccccc4F)oc3c2)nn1C	8.9µM*	0	?	1%
CCNC(=O)C1CCCN(C(=O)c2cccc(C(F)(F)F)c2)CC1 (stereo unspecified)	-15%	0	·	0%
Cc1ccnc(NS(=O)(=O)c2ccc(NC(=O)C(C)(C)Oc3ccc(Cl)cc3)cc2)n1	·	·	·	0%
CCN(C(=O)CSc1nc2cc(C(=O)OC)ccc2c(=O)n1Cc1ccco1)c1cccc(C)c1	1%[1.84 µM]	0	7.3µM*	-1%
Cc1ccc(C(=O)c2sc3nc4c(cc3c2N)CCC4)cc1	-60%	?	?	3%
CCCc1nc2ccccc2c(C(=O)OCC(=O)NCc2ccc3c(c2)OCO3)c1CC	-25%	-1	?	-1%
COc1ccc(C2Nc3ccccc3C(=O)N2Cc2ccccc2)cc1COc1ccc([N+](=O)[O-])c(C)c1 (stereo unspecified)	0%	·	·	·
Cc1ccc(NC(=O)c2cn3c4c(ccc(Cl)c4c2=O)OC(C)C3)c(C)c1 (stereo unspecified)	·	·	·	-1%
COc1cccc(-c2cc(C(=O)Nc3cc(C)n(Cc4ccc(Cl)cc4)n3)no2)c1	-74%	-1	?	0%
O=C(Cn1cc(C(F)(F)F)cc(Cl)c1=O)NCc1ccc(F)cc1	11µM*	5	?	4%
CCCCNC(=O)C1C(c2ccc(C(F)(F)F)cc2)=Nc2ccccc2N1C(=O)c1cccc2ccccc12 (stereo unspecified)	·	1	·	·
COc1ccc(C(=O)Cc2nnc(C)s2)c(OC)c1	11µM*	0	?	6%
CCOC(=O)N1CCN(C(=O)COc2cccc3c2CCN(Cc2cccc(C)c2)C3=O)CC1	-44%	-3	21µM*	3%
CCCCCCn1cnc2c(oc3nc4c(cc32)CCCC4)c1=O	3.5µM*	-1	?	0%
CSc1ccc(/C=C/c2ccnc3ccccc23)cc1	4.5µM*	·	·	·
CN1CCN(C(=S)NC(=O)c2ccc(C(C)(C)C)cc2)CC1	1%	1	8%	3%
CCCN(CC1CC1)C(=O)CSc1ncnc2sc(C)c(C)c12	-45%	0	18µM*	1%
Cc1cc(C(=O)CN2C(=O)c3ccccc3S2(=O)=O)c(C)n1CC1CCCO1 (stereo unspecified)	-108%	1	5.2µM*	-2%
SMILES	BRCA1 expr act	IL-2 act	ELG1 DNA repair	Nrf2 activator
Cc1ccccc1-c1nc(Cc2ccccc2)no1	10µM*	-2	?	6%
N#C/C(=C/c1ccccc1)C(=O)NCc1ccccc1	-8%	0	-1%	1%
O=C(CCCn1c(=S)[nH]c2cc3c(cc2c1=O)OCO3)N1CCN(c2ccc(F)cc2)CC1	-63%	-4	16µM*	0%
CCCn1c(=O)n(C)c(=O)c2c(SCC(=O)Nc3cc(C)on3)nc(C(C)(C)C)nc21	-57%	0	8.2µM*	-1%
O=C(O)c1cc(-c2ccccc2)c(N2CCOCC2)s1	-29%	1	1%	0%
CCCCCC(=O)Nc1nc(C)c(-c2csc(Nc3cc(Cl)ccc3OC)n2)s1	-64%	0	-6%	7%
